A short description of assay [1]: UWB1.289 Cancer Cell Toxicity qHTS against the NCATS CANVASS Library (AID 1347347). Also: series mostly up to about 38 µM; nearly all actives have a fitted effect of over 60% in size. In short, it runs like this: (§1)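 In this cytotoxicity screen, 1000 cells per well rested 4 hours, then received compound (11 concentrations) for a 72-hour incubation; an ATP-dependent luminescent signal (CellTiter-Glo) was the endpoint.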
Background: Quantitative high-throughput screening tests each substance at several concentrations.

A short description of assay [2]: SW1088 Cancer Cell Toxicity qHTS against the NCATS CANVASS Library (AID 1347350). Also: nearly all actives have a fitted effect of over 75% in size. In short, it runs like this:
as §1

A short description of assay [3]: A2780 Cisplatin Sensitive Ovarian Cancer Cell Toxicity qHTS against the NCATS CANVASS Library (AID 1347353). Also: nearly all actives have a fitted effect of over 60% in size. In short, it runs like this:
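A2780 cisplatin-sensitive cells (750 per well) were seeded, left 4 h at 37 °C, then pin-dosed in an 11-point series. After 72 h at 37 °C/5% CO2, viability was measured as ATPLite luminescence.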

The nature of assay [4]: UWB1.289-WTBRCA1 Cancer Cell Toxicity qHTS against the NCATS CANVASS Library (AID 1347354). The method in brief: (§2)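 Cells were seeded at 1000 per well and allowed to settle 4 hours at 37 degrees C before pin transfer of compounds as an 11-point series. Viability was read by CellTiter-Glo luminescence after 72 hours' exposure.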
Assay [5] in a line: HEK-293 Cancer Cell Toxicity qHTS against the NCATS CANVASS Library (AID 1347355). Also: series mostly up to about 46 µM; nearly all actives have a fitted effect of over 65% in size. In short, it runs like this: as §2
For assay [6], the system named is NAD(P)H diaphorase (Clostridium kluyveri). Description: Diaphorse counterscreen qHTS: Assay Interference Panel against the NCATS CANVASS Library (AID 1347362). In short, it runs like this: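 Clostridium kluyveri diaphorase in PBS + 0.01% Tween-20 preincubated 15 min with compounds. Resazurin and NADH then added for 5 min at room temperature in the dark; resorufin fluorescence read (ex 525, em 598).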
In general terms: Counterscreens check selectivity or assay interference.

Assay [7] is described as follows: KB-8-5-11 Cancer Cell Toxicity qHTS against the NCATS CANVASS Library (AID 1347364). Also: nearly all actives have a fitted effect of over 75% in size. The method in brief: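 KB-8-5-11 cells (500/well) in DMEM + 10% FBS were exposed to compounds in an 11-point qHTS series for 72 hr at 37C, 5% CO2. Viability was read by CellTiter-Glo luminescence.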
Assay [8] is described as follows: SDT Cancer Cell Toxicity qHTS against the NCATS CANVASS Library (AID 1347365). Also: nearly all actives have a fitted effect of over 60% in size. In short, it runs like this: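 SDT canine glioma cells (500 cells/well) were exposed to compounds in an 11-point series for 72 hr at 37C, 5% CO2; viability was read as ATP content by CellTiterGlo luminescence.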
Assay [9] can be described thus: KB-3-1 Cancer Cell Toxicity qHTS against the NCATS CANVASS Library (AID 1347366). Also: nearly all actives have a fitted effect of over 75% in size. The method in brief:
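CellTiter-Glo luminescence measured viability after 72 h at 37C. KB-3-1 cells were seeded at 500 per well in DMEM/10% FBS.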

Assay [10] can be described thus: qHTS for Hypoxia signaling pathway (HIF-1) antagonists against the NCATS CANVASS Library (AID 1347374).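 Also: HRE-bla ME-180 cells stimulated with cobalt chloride to stabilize HIF-1alpha; series mostly up to about 38 µM; nearly all actives have a fitted effect of over 60% in size.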 The method in brief:
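HRE-bla ME-180 cells (2,000/well, 0.5% dialyzed FBS) were pre-incubated 5 h, then given an 11-point compound series plus CoCl2 (60 uM solution as added) for 17 h at 37C. CCF4 β-lactamase read (ex 405, em 460/530 nm) after 2 h at RT.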

Assay [11] in a line: qHTS for Hypoxia signaling pathway (HIF-1) agonists against the NCATS CANVASS Library (AID 1347375). The method in brief:
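HRE-bla ME-180 cells (beta-lactamase reporter under hypoxia responsive element) in 0.5% dialyzed FBS medium, 5 h at 37C, then compound 17 h, 11-point qHTS series. CCF4-AM FRET substrate 2 h RT; 460/530 nm emission read.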

Assay [12] can be described thus: DH5-alpha competent E. coli microbial cell viability qHTS against the NCATS CANVASS Library (AID 1347377). To be noted: outcome: dose series up to 46.1 µM unless noted. The method in brief: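 DH5-alpha E. coli suspension (0.9 OD culture diluted to 0.2 OD) exposed to compounds in an 11-point series, overnight at 37C, 5% CO2. Viability read as ATP by BacTiter-Glo luminescence after 20 min at room temperature.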

The nature of assay [13]: qHTS for H2AX Agonists against the NCATS CANVASS Library (AID 1347378). In short, it runs like this: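 Phospho-H2AX (S139) in CHO-K1 lysates measured by HTRF, reported as 665/615 nm emission ratio after 24 hr antibody incubation at room temperature. Cells were first treated with a compound series for 3 hr at 37C (0.76% DMSO final).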
The nature of assay [14]: qHTS for Activators of p53 Stress Response Pathway screened against the NCATS CANVASS Library (AID 1347388). In short, it runs like this:
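p53RE-bla HCT-116 cells (4000/well) were pre-incubated for 5 h, then treated with compound (11 points) for 16 h at 37C. After 2 h with CCF4, the 460/530 nm ratio gave reporter activation; CellTiter-Glo measured viability.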

The nature of assay [15]: Secretion counterscreen for inhibitors of the SERCaMP assay screened against the NCATS CANVASS Library (AID 1347390).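 Also: light from luciferase secreted into medium read as a measure of general secretion; series mostly up to about 77 µM.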 The method in brief:
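Counterscreen for secretory-pathway interference: after 4 h attachment, SH-SY5Y-GLuc cells were exposed 20 hours to compounds (final 0.001 - 77 uM), then coelenterazine added and GLuc luminescence recorded; Brefeldin A served as control.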

The nature of assay [16]: qHTS for activators of dead-cell proteases activity screened against the NCATS CANVASS Library (AID 1347392).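 Also: luminescence from protease leaking out of membrane-damaged cells cleaving impermeant substrate; rising signal means more cytotoxicity.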 In short, it runs like this: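 HepG2 cells, 2000/well, attached 18 h at 37C, then exposed to compounds (11-point qHTS) for 5 h. Dead-cell protease release read as luminescence from cell-impermeant AAF-aminoluciferin substrate after 15 min at room temperature.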

Assay [17] in a line: qHTS for inhibitors of ER calcium dysfunction: SERCaMP assay screened against the NCATS CANVASS Library (AID 1347393). Also: nearly all actives have a fitted effect of over 40% in size. Also: potency is read from the fitted curve at half-maximal effect. In short, it runs like this:
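SH-SY5Y GLuc-SERCaMP, 1000 cells/well, 4 h attach; cpd 16 h, 37C/5% CO2; thapsigargin (added as 6x 600 nM) 4 h; coelenterazine; luminescence. Reduced reporter release = ER Ca stabilization.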

Assay [18] in a line: qHTS for inhibitors of Wild type Zika virus screened against the NCATS CANVASS Library (AID 1347396).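 Also: ATP luminescence of surviving cells so rescue from viral cell killing; series mostly up to about 46 µM.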 The method in brief:
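Vero 766 (African green monkey) cells, 1000 per well, attached overnight, then compounds were added in an 11-point series before wild-type Zika virus infection. After 72 h at 37C, cell viability was read as CellTiter Glo luminescence.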

Assay [19] is described as follows: Viability qHTS for inhibitors of the SERCaMP assay screened against the NCATS CANVASS Library (AID 1347400). Also: series mostly up to about 92 µM; nearly all actives have a fitted effect of over 70% in size. The method in brief: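 SH-SY5Y-GLuc SERCaMP MJH297-derived cells (1000 cells/well) were pre-incubated 4 h at 37C, then exposed to compounds for 48 h. Viability was read as CellTiter-Glo luminescence; bortezomib served as positive control.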
The nature of assay [20]: Redox Reaction Profiling qHTS: Assay Interference Panel against the NCATS CANVASS Library (AID 1347401). In short, it runs like this: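 Compounds in 11-point series incubated with 5 uM resazurin and 200 uM DTT in 50 mM HEPES pH 7.3, 50 mM NaCl. Resorufin fluorescence (Ex 525/Em 598) read before and after 15 min in the dark.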

Structures are written as SMILES. Inconclusive results are not listed. Activity calls are given as the source filed them. Calls follow the shape of the dose curve; as a rule, active = well fitted curve in the direction sought with a large enough effect; inconclusive = small, poorly fitted or top-dose-only effect, or another doubt; inactive = no such curve, though single readings can be large; an effect the other way counts as inactive or inconclusive. Numbered stars: 1 amine (or outer) side, 2 acyl side, 3 side chain; on linkers, the order of the positions; unused ones are H or OH. Square brackets hold non-standard residues; d marks the D form. Peptide text beside a SMILES is read from it. X1 = CCCCCCCCCC(=O)[C@H](C(=O)[*:2])[C@@H]1CNC(=O)[C@@H](N[*:1])CS1

With `O=C(O)Cc1c[nH]c2ccccc12`, the Potency result in [1], in assay [2], in assay [3], in assay [4], in assay [5] and in assay [6] was “inactive” each time. The Potency entry in assay [7], in [8], in assay [9], in [10], in assay [11] and in assay [13] was “inactive” each time. Besides, the Potency result in assay [14], in [15], in assay [16], in assay [17], in [18] and in assay [19] was “inactive” each time. Also, the Potency entry in assay [20] was “inactive”. In assay [12], the outcome was inactive.

Take `COc1ccc([C@@H]2c3cc(OC)c(OC)cc3C(=O)C(C)C2C)cc1OC` (some centres undefined): the Potency entry in assay [1], in assay [2], in [4], in assay [5], in assay [6] and in assay [7] was “inactive” each time. Besides, the Potency result in [8], in [9], in [10], in assay [11], in assay [13] and in assay [14] was “inactive” in each case. For the same compound, the Potency entry in [15], in [16], in assay [18] and in assay [20] was “inactive” in each case. Also, the compound was called inactive in [12]. In assay [17], the Potency is 38.4 µM (active).

On to `C[C@@H]1C[C@H]2C[C@]3(CCCCN3C)[C@@H]3C[C@H]2[C@H](C1)N(C)C3`, for which the Potency result in assay [1], in assay [2], in assay [3], in assay [4], in [6] and in assay [7] was “inactive” each time. The Potency result in assay [8], in [9], in assay [10], in assay [11], in [13] and in [14] was “inactive” throughout. The Potency result in assay [16], in assay [18] and in assay [20] was “inactive” each time. Further, the compound was classed as inactive in assay [12]. Also, the Potency in assay [17] is 30.5 µM (active).

As to `CO[C@@H]1[C@H](O)[C@@H](C)O[C@@H](OC[C@H]2/C=C/C=C/C(=O)C(C)C[C@H](C)C(O[C@@H]3O[C@H](C)CC4(OC(=O)O[C@@H]4C)C3O)[C@@H](C)/C=C/C(=O)OC2C)[C@@H]1OC` (some centres undefined), the Potency entry in [1], in [2], in [3], in assay [4], in [6] and in assay [7] was “inactive” in each case. In addition, the Potency result in assay [8], in [9], in assay [10], in assay [11], in assay [13] and in assay [14] was “inactive” throughout. Besides, the Potency result in [15], in assay [16], in assay [18], in assay [19] and in [20] was “inactive” each time. Also, the compound was classed as inactive in [12]. In addition, the Potency in [17] was 15.3 µM (active).

Regarding `C=CC(C)(C)C(=O)[C@@H](C)[C@@H]1CC[C@](C)(C=C)O1`, the Potency result in [2], in [4], in [5], in assay [6], in [7] and in assay [8] was “inactive” throughout. Further, the Potency result in assay [9], in [10], in assay [11], in assay [13], in assay [14] and in assay [15] was “inactive” throughout. Also, the Potency entry in assay [16], in assay [17], in assay [18] and in assay [19] was “inactive” each time. Further, the result in assay [12] was inactive.

Consider `O=C(O)CC1OCc2c(O)cccc21` (centres undefined), for which the Potency result in assay [1], in [2], in assay [3], in assay [4], in [5] and in assay [6] was “inactive” throughout. Also, the Potency entry in assay [7], in [8], in assay [9], in assay [10], in assay [11] and in assay [13] was “inactive” throughout. The Potency result in assay [14], in [16], in assay [17], in assay [18], in [19] and in assay [20] was “inactive” in each case. Further, the compound was classed as inactive in assay [12].

`C=C[C@]1(C)CC[C@@H]([C@H](C)C(=O)/C=C/C(C)C)O1`: the Potency entry in assay [1], in [2], in [3], in assay [4], in [5] and in [6] was “inactive” in each case. Further, the Potency entry in [7], in assay [8], in assay [9], in assay [10], in [11] and in assay [13] was “inactive” each time. Also, the Potency entry in assay [14], in assay [15], in assay [16], in [18], in assay [19] and in assay [20] was “inactive” each time. Also, the compound was called inactive in assay [12].

With `C[C@@H]1O[C@@H](Oc2c(-c3ccc(O)cc3)oc3cc(O)cc(O)c3c2=O)[C@H](O)[C@H](O)[C@H]1O`, the Potency result in assay [1], in assay [2], in assay [3], in assay [4], in assay [5] and in assay [7] was “inactive” in each case. Also, the Potency entry in assay [8], in assay [9], in assay [13], in assay [15], in [16] and in [17] was “inactive” throughout. In addition, the Potency entry in assay [18], in [19] and in assay [20] was “inactive” throughout. Moreover, the call in [12] was inactive.

For the compound `CCCCCCCCCC(=O)[C@@H]1C(=O)N[C@@H](CC(C)C)C(=O)N[C@H](C)C(=O)N2CCC[C@H]2C(=O)N[C@@H](C(C)C)C(=O)N[C@H]2CS[C@H]1CNC2=O` (cyclo(L[dA]PV[X1])), the Potency result in assay [1], in assay [3], in assay [4], in assay [5], in [7] and in [9] was “inactive” throughout. Moreover, the Potency result in [10], in [11], in assay [13], in [14], in assay [15] and in assay [16] was “inactive” in each case. Besides, the Potency result in assay [19] and in assay [20] was “inactive” throughout.

For the origin of these results see PubChem BioAssay (NCATS).
